Bioassay records (PubChem BioAssay)
HT1080NT lethal – kills 2HG-producing HT-1080-NT fibrosarcoma cells | HT-1080-NT fibrosarcoma viability, CellTiter-Glo ATP luminescence, 48 h | Potency, µM (highest dose often 46.1 µM), inactives show at the highest dose activity, negative = less viability, usual class: cytotoxic | hit rate 1.6% among 360,000 | AID 686970;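 further: NT is the 2HG producing partner of a matched IDH1 knockdown line; 0% = DMSO-treated cells and -100% = media-only wells without cells; nearly all actives have a fitted effect of over 55% in size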
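Read-out is CellTiter-Glo luminescence after 10 minutes at room temperature, following 48 hours' compound treatment of HT-1080-NT cells (750 cells/well, RPMI, 5% FBS, 37 degrees C).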
HT1080 IDH1KD tx – toxicity to HT-1080 IDH1 knockdown cells (counter line). AID 686971. Potency, µM (series often up to 46.1 µM), for inactives: top-dose activity, negative = toxicity, most hits filed as cytotoxic. hit rate 2% among 360,000. HT-1080 IDH1 knockdown viability, ATP luminescence, 48 h;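 further: 0% = DMSO wells and -100% = cell-free medium wells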
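% activity derives from luminescence (CellTiter-Glo), normalised to DMSO and no-cell wells. HT-1080-IDH1KD cells, 750/well, had 48 h compound exposure at 37 °C.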
KB-3-1 tox – KB-3-1 parental cell cytotoxicity | KB-3-1 viability, CellTiter-Glo ATP luminescence, 72 h | Potency, µM (titrated, usually from 46.1 µM), most hits filed as cytotoxic | hit rate 1.4% among 400,000 | AID 1347075; further: nearly all actives have a fitted effect of over 60% in size
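72 h, 37 °C compound treatment of KB-3-1 parental cells; CellTiter-Glo added, 10 min, luminescence read. Data corrected against DMSO-only plates and normalized before curve fitting.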
KB-V1 cytotox – kills drug-selected multidrug resistant KB-V1 cells. KB-V1 MDR cells viability, CellTiter-Glo, 72 h. Potency, µM (top dose mostly 46.1 µM), most hits filed as cytotoxic. hit rate 3.4% among 400,000. AID 1347076; further: nearly all actives have a fitted effect of over 60% in size
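KB-V1 MDR subline cells in DMEM (phenol-red free, 10% FBS) exposed to compounds in qHTS concentration series for 72 h at 37 degrees C. Viability read by CellTiter-Glo luminescence; concentration-effect curves fitted after normalization and correction.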
TDP1 cell CPT – growth inhibition of DT40 Tdp1-/-;hTDP1 cells with camptothecin (screen for TDP1 inhibitors); chicken DT40 Tdp1-/-;hTDP1 cells + 20 nM CPT, ATP luminescence, 48 h; Potency, µM (highest dose often 46.2 µM), for inactives: top-dose activity change, negative = growth inhibition, actives largely listed as inhibitors; hit rate 12% among 420,000; further: nearly all actives have a fitted effect of over 55% in size
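Chicken DT40 Tdp1-/- cells stably complemented with human TDP1 were seeded at 400 cells/well in medium containing 20 nM camptothecin, exposed to pin-transferred compounds, and grown at 37 °C for at least 48 hr. Viability was read as ATP luminescence.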
TDP1 cell noCPT – qHTS for Inhibitors of human tyrosyl-DNA phosphodiesterase 1 (TDP1): qHTS in cells in absence of CPT; DT40 Tdp1-/- hTDP1 cells, no CPT, ATP luminescence, 48 h; Potency, µM (top dose mostly 46.2 µM), without a hit: at the highest dose activity change, negative = growth inhibition, usual class: inhibitors; hit rate 15% among 420,000; AID 686978, 2013; further: nearly all actives have a fitted effect of over 55% in size
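Compound effects on proliferation are scored in DT40 Tdp1-/-;hTDP1 cells in the absence of CPT. ATP levels (CellTiter-Glo luminescence) are recorded after a ≥48 hr, 37 °C incubation.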
* marks the source's active call; other numbers are inactive results; i = inactive; u = inconclusive; x = no result shown; [ ] = remark or other dose. Compounds with a hit are over-represented: about 19% of the library has one in this group of screens. The call rests on the fitted dose curve; in most records, active means well fitted curve in the direction sought with a large enough effect; inconclusive means small, poorly fitted or top-dose-only effect, or another doubt; inactive means no such curve, though single readings can be large; an effect the other way counts as inactive or inconclusive. Unless noted, on the % scale 0 is the no-effect control and ±100 the full control effect; potency means the concentration at half of the fitted maximal effect.

SMILES	HT1080NT lethal	HT1080 IDH1KD tx	KB-3-1 tox	KB-V1 cytotox	TDP1 cell CPT	TDP1 cell noCPT
COc1ccc(-n2ncc(C(=O)NCc3ccc4c(c3)OCO4)c2C2CCN(C(=O)OC(C)(C)C)CC2)cc1	x	x	i	i	16µM*	u
O=C(CSc1nc(O)cc(=O)[nH]1)N1c2ccccc2CCc2ccccc21	-2%	1%	u	i	-5%	-4%
O=C(Nc1ccc(N2CCCCC2)cc1)c1ccc(F)cc1F	-9%	-1%	i	i	-22%	-10%
O=C(Nc1nnc(-c2ccncc2)s1)Nc1cccc2ccccc12	x	x	i	i	x	x
Cc1ccc(S(=O)(=O)N2CCOCC2)cc1NC(=O)COC(=O)COc1ccc(C#N)cc1	8%	-1%	i	i	-20%	u
CCSc1cc(C)nc2c(-c3ccccc3)c(C)nn12	2%	8%	i	i	-8%	-16%
O=C(Nc1nc(OCCN2CCCC2=O)cnc1/C=C\c1ccccc1)c1cc2ccccc2s1	0%	5%	i	u	29µM*	u
Cc1cc(Oc2ccc(Br)cc2)nc(SCC(=O)c2ccccc2)n1	-1%	-5%	i	u	23µM*	21µM*
COc1ccccc1/C=C/CN1CCC(n2nccc2NC(=O)CCc2ccccc2)CC1	-14%	0%	i	i	15µM*	12µM*
c1ccc(-c2nc(NCC3CCCO3)c3ccccc3n2)nc1 (configuration not stated)	u	-11%	u	u	5.2µM*	4.6µM*
Cc1cccc(NC(=O)C2CCCN(S(=O)(=O)c3c(C)noc3/C=C/N(C)C)C2)c1C (configuration not stated)	x	x	i	i	u	u
CCc1cc(CNC(=O)C2CCC(=O)N(CCc3cccc(F)c3)C2)on1 (configuration not stated)	-9%	0%	x	x	-11%	-1%
Clc1ccc(-n2ncc3c(N4CCCCCC4)ncnc32)cc1	10%	7%	i	i	u	u
CCOc1cc(N(CC)CC)ccc1/C=C(/C#N)c1nc2ccccc2[nH]1	-25%	u	u	u	16µM*	10µM*
COc1ccccc1N(C)S(=O)(=O)c1ccc(C(=O)N(CC(N)=O)C(C)C)cc1	8%	12%	i	u	14%	u
O=C(c1cc(Sc2cccc(Cl)c2)nc2ccccc12)N1CCN(c2ccccn2)CC1	3%	-12%	i	i	15µM*	u
Cc1ccc(N2CCN(C(=O)Cn3ncc4c([nH]c5ccc(C)cc54)c3=O)CC2)c(C)c1	x	x	i	i	-25%	-29%
C/C(=N\NC(=O)c1cccc(F)c1)c1cccc(NC(=O)c2ccc(F)cc2)c1	-1%	-2%	i	i	-1%	-15%
COc1ccc(-c2cnnn2-c2ccc(NC(=O)c3ccc(S(=O)(=O)N4CCCCC4)cc3)cc2)cc1OC	-9%	-15%	i	i	21µM*	12µM*
CC1CC(C)CN(S(=O)(=O)c2ccc(C(=O)OCC(=O)Nc3ccccc3)cc2)C1 (configuration not stated)	5%	6%	i	i	1%	-7%
O=C(NCc1ccc2c(c1)OCO2)C1CCCN(S(=O)(=O)c2cccc3nonc23)C1 (configuration not stated)	-4%	-8%	i	i	u	u
CC(=O)c1ccc(OCc2nnn(CC(=O)NS(=O)(=O)c3ccc(C)cc3)c2-c2ccccc2)cc1	u	22%	i	i	0%	-3%
CNC(=O)NC(=O)C(NC1CCCc2ccccc21)c1ccccc1 (configuration not stated)	-10%	-7%	i	i	-21%	-3%
O=c1nc(-c2ccccc2)c2cc(SC(F)F)ccc2[nH]1	-2%	-5%	i	i	-5%	0.41µM*
CC(=O)c1ccc(N2CCN(C(=O)c3cc(-c4ccncc4)nc4ccc(Br)cc34)CC2)cc1	-1%	-1%	u	i	21µM*	21µM*
SMILES	HT1080NT lethal	HT1080 IDH1KD tx	KB-3-1 tox	KB-V1 cytotox	TDP1 cell CPT	TDP1 cell noCPT
CCCCNS(=O)(=O)c1ccc2nc(SCC(=O)Nc3sccc3C#N)[nH]c2c1	u	21µM*	u	i	23µM*	u
Cc1nc2sccn2c(=O)c1S(=O)(=O)NCc1ccc(F)cc1	x	x	i	i	2%	-12%
Cc1ccc(-c2cc(C(=O)N/N=C/c3c[nH]c4ccccc34)[nH]n2)cc1	u	2.9µM*	5.2µM*	10µM*	2.3µM*	2.6µM*
Cc1ccnc(Nc2nc(-c3sc(C)nc3C)cs2)c1	u	u	u	u	15µM*	u
CCCC(=O)C1=C(O)C(C(=O)OC)C(C)(C)CC1=Nc1ccc(N)cc1 (configuration not stated)	3%	9%	i	i	-19%	-10%
Cc1ccccc1OCC(=O)Nc1ccccc1C(=O)NC1CC1	-12%	-10%	i	u	u	21µM*
CCN(CCNC(=O)CCCn1nc(C)n2c(cc3sccc32)c1=O)c1ccccc1	10%	6%	i	i	15µM*	23µM*
